According to PubChem BioAssay (NCATS):
Results filed as inconclusive are left out. Active and inactive are the calls of the source. Unless noted, the call rests on the fitted dose curve; in most records, active means well fitted curve in the direction sought with a large enough effect; inconclusive means small, poorly fitted or top-dose-only effect, or another doubt; inactive means no such curve, though single readings can be large; an effect the other way counts as inactive or inconclusive.

Experiments:
[1] = NFAT Signaling Pathway (AID 444; active means well fitted curve in either direction with a large enough effect, not every such curve was filed as active;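 further: carbachol stimulus at about its EC50 of 1 µM final; on the % scale 0 is the no-effect control and ±100 the full control effect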); details: Jurkat NFAT-bla M1, carbachol, beta-lactamase ratio, 5 h; at 38 µM (top of the series)
Outline: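 Jurkat cells carrying an NFAT-driven β-lactamase reporter and co-transfected muscarinic M1 receptor were treated with compound plus carbachol (1 uM final, an EC50 level) for 5 h at 37 °C. CCF4 loading followed for 1 h at RT; 460/530 nm ratio gave %activity.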

[2] = target: Glucocorticoid receptor (Homo sapiens) (UniProt P04150); assay: GR-GFP Redistribution (AID 450;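 active means compounds whose dose series gives a full or clear partial fitted curve of increased nuclear translocation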; further: potency means the concentration at half of the fitted maximal effect); details: U2OS GR-GFP nuclear translocation, laser cytometry, 2 h
[3] = target: Glucocorticoid receptor (Homo sapiens) (UniProt P04150); assay: GR-EFC Redistribution (AID 451; calls by dose curve; further: potency means the concentration at half of the fitted maximal effect); details: CHO-K1 GR-EFC translocation, beta-gal luminescence, 2 h
Outline: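 CHO-K1 cells stably expressing nuclear-localized β-gal enzyme acceptor and GR fused C-terminally to the enzyme donor fragment; ligand-driven nuclear translocation restores β-gal by complementation. Compounds titrated up to 46 uM final, 2 h at 37 °C; luminescence read.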

[4] = target: Mitogen-activated protein kinase 10 (Mus musculus) (UniProt Q61831); assay: JNK3 AlphaScreen Assay (AID 530; active means well fitted curve in either direction with a large enough effect, not every such curve was filed as active;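 further: kinase came from lysate of stimulated human HepG2 cells; signal reports phosphorylation of biotinylated GST-cJun 1-79 at Ser73 with 10 µM ATP; on the % scale 0 is the no-effect control and ±100 the full control effect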)
Outline: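 JNK3 came from HepG2 lysates pre-activated with IL-1beta and TNF-alpha and phosphorylated biotinylated GST-cJun (1-79) at 10 uM ATP, pH 7.6, room temperature. Compounds were titrated. AlphaScreen signal used anti-phospho-cJun (Ser73) antibody.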

[5] = target: 3',5'-cyclic-AMP phosphodiesterase 4B (Homo sapiens) (UniProt Q07343); assay: qHTS Assay for Inhibitors of PDE-IV (AID 607; active means well fitted activation curve with a large enough effect in the main read-out, with a control signal flat, not every such curve was filed as active; further: % of control where 0% means no effect)
Outline: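 Cell-based read-out of cAMP via a modified cyclic nucleotide-gated channel and membrane potential dye (535/590 nm) in HEK293 cells expressing PDE4 endogenously. Compounds tested up to 22.9 uM final; 100 uM RO 20-1724 reference.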

[6] = target: Guanine nucleotide-binding protein G(i) subunit alpha-1 (Homo sapiens) (UniProt P63096); assay: qHTS Assay for Inhibitors of RGS12 GoLoco Motif Activity (Green Fluorophore) (AID 879);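 further: 0% = labeled peptide with Gαi1 and full inhibition = labeled peptide alone without protein; negative values mean loss of peptide binding seen as reduced polarization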
Outline: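 Fluorescence polarization assay: 50 nM Gαi1 with 10 nM FITC-labeled RGS12 GoLoco peptide in 10 mM Tris pH 7.5, 150 mM NaCl, 0.1 mM GDP, 0.05% NP40, 10 min at room temperature with compound.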

[7] = qHTS Assay for Identification of Small Molecule Agonists for Thrombopoietin (TPO) Signaling Pathway (AID 917); further: on the % scale 0 is the no-effect control and ±100 the full control effect
Outline: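 IL-3-dependent murine pro-B Ba/F3 cells, stably transfected with human TPO receptor and GpIIb-promoter luciferase, are incubated 24 hrs at 37 C with test compound and 26 pM TPO; luciferase signal is read after 10 min at room temperature.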

[8] = target: Muscarinic acetylcholine receptor M1 (Rattus norvegicus) (UniProt P08482); assay: qHTS Assay for Antagonists of Acetylcholine Muscarinic M1 Receptor: Measurement of IP-One Response (AID 944); further: nearly all actives have a fitted effect of over 75% in size
Outline: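 Steps: plate transfected CHO-M1 cells overnight; add test compound, 10 min; add carbachol (200 nM, EC80) in stimulation buffer with LiCl; incubate 30 min; add labelled IP1 tracer and anti-IP1 antibody in lysis buffer; read HTRF after 10 min.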

[9] = target: Pyruvate kinase (Leishmania mexicana) (UniProt Q27686); assay: qHTS Validation Assay for Inhibitors of Leishmania Mexicana Pyruvate Kinase (AID 945);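 further: 0% = DMSO only neutral control wells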
Outline: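 Compounds are tested as eight-point concentration series. Reactions contain 0.2 nM LmPYK E451W, 0.5 mM PEP, 0.1 mM ADP, 7 mM MgCl2 and 50 mM KCl at pH 7.2, run 1 h at room temperature, then read by PKLight luminescence.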

[10] = target: Pyruvate kinase PKM (Homo sapiens) (UniProt P14618); assay: qHTS Assay for Activators of Human Muscle Pyruvate Kinase (AID 954; active means well fitted curve in the direction sought with a large enough effect, not every such curve was filed as active;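 further: 0% = uninhibited enzyme and -100% = no enzyme or full thiadiazolimine inhibition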)
Outline: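 Human PKM2 activity is measured as ATP generation, detected by luciferase-coupled luminescence. The enzyme (0.1 nM) acts on 0.5 mM PEP and 0.1 mM ADP for 1 h at ambient temperature; data are normalized to uninhibited and full-inhibition wells.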

[11] = target: Alpha-galactosidase (Coffea arabica) (UniProt Q42656); assay: Counterscreen for Glucocerebrosidase Inhibitors: qHTS Assay for Coffee Bean alpha-Galactosidase at pH 4.5 (AID 957);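 further: plate controls were enzyme alone for no effect and no enzyme for full effect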
Outline: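 AC50 values derive from Hill-equation modeling of concentration-response data, normalized to no-enzyme and full-activity controls. The pH 4.5 citrate assay used 2 nM coffee bean enzyme and 80 uM fluorogenic substrate for 20 min.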

[12] = target: Alpha-galactosidase A (Homo sapiens) (UniProt P06280); assay: Counterscreen for Glucocerebrosidase Inhibitors: qHTS Assay for Human alpha-Galactosidase at pH 4.5 (AID 992); further: 0% is about no effect
Outline: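 Quantitative HTS: compounds tested from 0.7 nM up to 77 uM against 2 nM enzyme with 80 uM 4-MU alpha-D-galactopyranoside. The 20 min room-temperature reaction is stopped with 1M NaOH/1M glycine, pH 10.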

[13] = target: alpha-glucosidase (Oryza sativa, rice) (UniProt Q653V4); assay: Counterscreen for Glucocerebrosidase Inhibitors: qHTS Assay for Rice alpha-Glucosidase at pH 5.0 (AID 997);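 further: 0% = full activity with enzyme and -100% = basal without enzyme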
Outline: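 Rice alpha-glucosidase (4 nM final) with 400 uM 4-methylumbelliferyl-alpha-D-glucopyranoside in citrate buffer pH 5.0, 20 min at room temperature, stopped at pH 10; fluorescence 365/440 nm, compounds 0.7 nM–77 uM, AC50 from Hill fits.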

[14] = target: Alpha-galactosidase (Coffea arabica) (UniProt Q42656); assay: Counterscreen for Glucocerebrosidase Inhibitors: qHTS Assay for Coffee Bean alpha-Galactosidase at pH 5.9 (AID 998);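 further: plate controls were uninhibited enzyme for no effect and no-enzyme basal signal for full effect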
Outline: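 Green coffee bean enzyme (2 nM final) was incubated with compounds (0.7 nM–77 uM) and 4-methylumbelliferyl alpha-D-galactopyranoside (80 uM) in citrate buffer pH 5.9, 20 min at room temperature. High-pH stop; fluorescence 365/440 nm; AC50 from Hill fits.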

[15] = Validation of Assay for Modulators of Lamin A Splicing (AID 1459; active means well fitted curve in the direction sought with a large enough effect in the signal ratio; the % refers to the signal ratio;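 further: cells exposed to compound for two days before reading; 0% is about no effect; ratio rise marks activators and ratio drop marks inhibitors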)
Outline: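 Dual-reporter HeLa S3 line (lamin A-EGFP minigene, DsRed2) treated with compounds 48 hrs, 0.5% DMSO final. Endpoint: EGFP/DsRed2 total intensity ratio from laser-scanning microplate cytometry.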

[16] = Counterscreen for APE1 Inhibitors: Fluorescent Dye Displacement Validation Assay (AID 1707);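 further: plate controls were ThO with dsDNA and no compound for no effect and ThO without dsDNA for full effect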
Outline: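 Compounds are scored by their ability to displace Thiazole Orange (250 nM) from a 50 nM TAMRA-tagged duplex bearing a tetrahydrofuran abasic site. Buffer is 50 mM Tris-HCl pH7.5, 50mM NaCl, 2 mM MgCl2, 0.01% Tween-20.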

[17] = target: Endonuclease 4 (Escherichia coli (strain K12)) (UniProt P0A6C1); assay: Counterscreen for APE1 Inhibitors: qHTS Validation Assay for Inhibitors of Endonuclease IV (AID 1708); further: on the % scale 0 is the no-effect control and ±100 the full control effect
Outline: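 2 nM enzyme was preincubated with compounds for 15 min at room temperature in 50 mM Tris-HCl pH 7.5, 50 mM NaCl, 2 mM MgCl2, 1 mM DTT, 0.01% Tween-20. 50 nM THF-abasic TAMRA/BHQ-2 duplex substrate started the reaction.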

[18] = qHTS for differential inhibitors of proliferation of Plasmodium falciparum line 7G8 (AID 1815);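 further: parasite growth measured after three days of incubation; plate controls were vehicle wells for no effect and reference inhibitor wells for full effect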
[19] = qHTS for differential inhibitors of proliferation of Plasmodium falciparum line GB4 (AID 1816); details: Potency: Plasmodium falciparum GB4 proliferation inhibition;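 further: parasite growth measured after 72 h incubation; 0% = vehicle DMSO and -100% = reference inhibitor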
[20] = qHTS for differential inhibitors of proliferation of Plasmodium falciparum line 3D7 (AID 1876);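 further: parasite growth measured after three days of culture; 0% = vehicle wells and -100% = reference inhibitor wells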
[21] = qHTS for differential inhibitors of proliferation of Plasmodium falciparum line D10 (AID 1877);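 further: parasites grown with compound for 72 h before DNA staining; plate controls were vehicle wells for no effect and reference inhibitor wells for full effect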
[22] = qHTS for differential inhibitors of proliferation of Plasmodium falciparum line Dd2 (AID 1882); details: Potency: Plasmodium falciparum Dd2 proliferation inhibition;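 further: compound exposure of 72 h on infected erythrocytes; plate controls were DMSO vehicle for no effect and 0.29 µM artemisinin for full effect; nearly all actives have a fitted effect of over 65% in size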
Outline: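 SYBR Green I DNA fluorescence read-out, ex 485/em 535 nm. Signals were normalized to 0.29 uM artemisinin and DMSO wells, then corrected using vehicle-only plates flanking each stack. Parasite growth ran 72 h in erythrocytes before lysis.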

[23] = qHTS for differential inhibitors of proliferation of Plasmodium falciparum line W2 (AID 1883); details: Potency: Plasmodium falciparum W2 proliferation inhibition;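 further: parasites grown with compound for 72 h before lysis and staining; 0% = vehicle wells and -100% = control inhibitor wells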
[24] = qHTS for differential inhibitors of proliferation of Plasmodium falciparum line HB3 (AID 1886); details: Potency: Plasmodium falciparum HB3 proliferation inhibition;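 further: parasites grown with compound for 72 h before SYBR Green readout; plate controls were vehicle for no effect and reference inhibitor for full effect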
[25] = qHTS Assay for Modulators of Human Peripheral Myelin Protein 22 (PMP22) Expression/Activity (AID 1967; active means well fitted curve in the direction sought with a large enough effect in the signal ratio; the % refers to the signal ratio;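 further: 0% = untreated cells and 100% end not stated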)
Outline: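 Engineered MSC80 cells, Pmp22-promoter green and EF-alpha red luciferase reporters; 24h compound treatment at 37 °C. Concentration-response fits on green, red and ratio signals, each overlap-corrected, with %Activity normalized to untreated wells.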

[26] = target: Ferritin light chain (Equus caballus) (UniProt P02791); assay: qHTS Validation Assay for Identification of Novel General Anesthetics (AID 2323); further: on the % scale 0 is the no-effect control and ±100 the full control effect
Outline: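 Normalized fluorescence response, scaled between free 1-AMA and 1-AMA/apoferritin complex, fitted to a four-parameter Hill equation for concentration-effect values. Binding mix: 10 uM horse-spleen apoferritin, 50% saturated 1-AMA in PBS; read 380/535 nm after 10 min.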

[27] = target: ATP-dependent DNA helicase Q1 (Homo sapiens) (UniProt P46063); assay: qHTS Validation Assay for Inhibitors of RecQ-Like Dna Helicase 1 (RECQ1) (AID 2353);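 further: plate controls were DMSO vehicle for no effect and enzyme-free control for full effect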
Outline: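 50 nM RECQ1T1 preincubated 15 min with compound in Tris pH 8.0 buffer with MgCl2, DTT, Tween-20 and 2.5 ug/ml poly(dI-dC); started with 200 nM TAMRA/BHQ-2 forked duplex and 2 mM ATP. Unwinding read as fluorescence (525/598 nm), two reads 2 h apart.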

[28] = target: RecQ-like DNA helicase BLM (Homo sapiens) (UniProt P54132); assay: qHTS Validation Assay for Inhibitors of Bloom's syndrome helicase (BLM) (AID 2364);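 further: plate controls were DMSO vehicle for no effect and enzyme-free control for full effect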
Outline: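 BLM 50 nM in 25 mM Tris-HCl pH 8.0, 5 mM NaCl, 2 mM MgCl2, 1 mM DTT, 0.01% Tween-20, 2.5 ug/ml poly(dI-dC); 15 min cpd preinc, RT. Start: 200 nM forked DNA + 2 mM ATP (final). TAMRA read, 2 reads 2 h apart.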

[29] = Validation screen for inhibitors of Lassa infection (AID 463096; calls by dose curve; further: on the % scale 0 is the no-effect control and ±100 the full control effect)
[30] = Validation screen for small molecules that induce DNA re-replication in MCF 10A normal breast cells (AID 463097); further: 0% is about no effect; nearly all actives have a fitted effect of over 60% in size
Outline: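 Following 48 hr compound incubation (37 C, 5% CO2), MCF 10A cells receive Hoechst for 40 min at 37 C. Nuclei are then scanned (excitation 405 nm, emission 500-530 nm) for total fluorescence intensity.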

[31] = Quantitative high throughput screen for delayed death inhibitors of the malarial parasite plastid, 96 hour incubation (AID 488745);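 further: luciferase-expressing P. falciparum in erythrocytes at 2% hematocrit and 0.1% parasitemia; on the % scale 0 is the no-effect control and ±100 the full control effect; nearly all actives have a fitted effect of over 70% in size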
Outline: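 Growth of reporter-bearing P. falciparum in red cells is measured after 96 h with compound, covering two erythrocytic cycles. Luminescence from the integrated luciferase serves as the growth signal.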

[32] = target: M-phase phosphoprotein 8 (Homo sapiens) (UniProt Q99549); assay: qHTS Validation Assay for Inhibitors for MPP8 Chromodomain Interactions with Methylated Histone Tails (AID 488949);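 further: 50 nM MPP8 with 50 nM peptide preformed then compounds added for 30 min; AlphaScreen signal from MPP8 chromodomain bound to biotinylated H3K9me3 peptide; top concentration of the series differs between compounds; on the % scale 0 is the no-effect control and ±100 the full control effect; nearly all actives have a fitted effect of over 55% in size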
Outline: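 Chemiluminescent proximity assay: histidine-tag capture via nickel acceptor beads, biotin peptide via streptavidin donor beads. Protein and peptide each at 50 nM, pH 7.4, with 30 min incubations at room temperature for complex formation, compound exposure and bead binding.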

[33] = target: Transient receptor potential cation channel subfamily V member 1 (Homo sapiens) (UniProt Q8NER1); assay: HTS Assay for Compounds that Act as Enhancers of the Vanilloid Receptor 1 (AID 488979); further: 0% is about no effect
Outline: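 TRPV1-expressing cells loaded with Fluo-8 calcium dye; compounds added and calcium influx read kinetically for 3 min (agonist phase), then capsaicin at EC20 added and read 2 min more for enhancement. Fluorescence ex 480/em 520 nm.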

[34] = target: Thyrotropin receptor (Homo sapiens) (UniProt P16473); assay: qHTS Assay for Antagonists of the Thyroid Stimulating Hormone Receptor (AID 488980); further: 0% is about no effect
Outline: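 Inhibition of TSH-stimulated cAMP accumulation was quantified by homogeneous time-resolved FRET in TSHR-transfected HEK293 cells. Agonist: TSH, 4 nM final (EC80).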

[35] = target: Thyrotropin-releasing hormone receptor (Homo sapiens) (UniProt P34981); assay: qHTS for Small Molecule Agonists and Allosteric Enhancers of Human TRH Receptor: Validation Screen for Agonists (AID 493127;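 active means calcium activation more than 3 SD above the typical response in the agonist read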;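 further: intracellular calcium rise by fluo-8 fluorescence before TRH EC20 addition; 0% is about no effect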); details: TRH receptor agonist cell assay; at 2 µM; active compounds read high
Outline: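 Gq-coupled calcium mobilization in TRHR cells after compound addition, monitored kinetically with fluo-8 dye on an FDSS reader.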

[36] = target: Galactokinase (Homo sapiens) (UniProt P51570); assay: qHTS Validation Assay for Inhibitors of Human Galactokinase (GALK) (AID 493189)
Outline: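 Enzyme activity is inferred from ATP consumption: human GALK phosphorylates galactose (100 uM) using 35 uM ATP for 1 h at room temperature, and luciferase-based Kinase-Glo Plus reports unconsumed ATP.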

[37] = Validation screen for small molecules that induce DNA re-replication in SW480 colon adenocarcinoma cells (AID 504364)
Outline: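 Cells are treated 48 hr with test compound, stained 40 min with Hoechst at 37 C, and scanned for nuclear fluorescence; compounds inducing re-replication increase nuclei with elevated intensity.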

[38] = target: Voltage-gated inwardly rectifying potassium channel KCNH2 (Homo sapiens) (UniProt Q12809); assay: qHTS Assay for Small Molecule Inhibitors of the Human hERG Channel Activity (AID 588834)
Outline: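 Blockade is seen as reduced FluxOR thallium-flux fluorescence in U2OS cells expressing hERG from a BacMam construct, in Opti-MEM with 2% FCS. Concentration-response data fitted to the Hill equation for AC50.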

[39] = tested on: Zika virus NS2B-NS3 protease; assay: Primary screen GU AMC qHTS for Zika virus inhibitors (AID 1347154)
Outline: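 Unlinked Zika NS2B hydrophilic domain/NS3 protease domain noncovalent complex (25 nM final) in 10 mM Tris-HCl pH 8.0, 0.01% Tween 20, with AMC peptide substrate. Fluorescence (ex 340, em 450 nm) change over 15 min, room temperature; percent inhibition fitted to 4-parameter Hill equation.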

[40] = Primary qHTS for small molecule stabilizers of the endoplasmic reticulum resident proteome: Secreted ER Calcium Modulated Protein (SERCaMP) assay (AID 1508630)
Outline: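 GLuc-SERCaMP-expressing SH-SY5Y cells, pretreated 16 h with compound, are challenged with thapsigargin to empty ER calcium stores; after 4 h, coelenterazine is added directly to the medium and luminescence is imaged.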

Sequence of Alpha-galactosidase (Coffea arabica) (Q42656 whole entry, looked up): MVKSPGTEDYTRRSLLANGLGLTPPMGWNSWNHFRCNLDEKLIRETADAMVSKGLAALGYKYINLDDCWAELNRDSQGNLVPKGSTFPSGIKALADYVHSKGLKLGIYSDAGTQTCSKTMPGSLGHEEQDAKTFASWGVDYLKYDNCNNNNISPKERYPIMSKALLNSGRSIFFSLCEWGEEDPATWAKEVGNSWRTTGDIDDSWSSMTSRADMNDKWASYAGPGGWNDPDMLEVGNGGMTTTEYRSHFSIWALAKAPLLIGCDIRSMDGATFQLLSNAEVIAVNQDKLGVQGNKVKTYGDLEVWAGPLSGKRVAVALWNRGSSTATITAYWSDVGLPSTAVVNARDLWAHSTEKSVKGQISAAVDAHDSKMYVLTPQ
Sequence of Glucocorticoid receptor (Homo sapiens) (P04150 whole entry, looked up, the tested form may be a part): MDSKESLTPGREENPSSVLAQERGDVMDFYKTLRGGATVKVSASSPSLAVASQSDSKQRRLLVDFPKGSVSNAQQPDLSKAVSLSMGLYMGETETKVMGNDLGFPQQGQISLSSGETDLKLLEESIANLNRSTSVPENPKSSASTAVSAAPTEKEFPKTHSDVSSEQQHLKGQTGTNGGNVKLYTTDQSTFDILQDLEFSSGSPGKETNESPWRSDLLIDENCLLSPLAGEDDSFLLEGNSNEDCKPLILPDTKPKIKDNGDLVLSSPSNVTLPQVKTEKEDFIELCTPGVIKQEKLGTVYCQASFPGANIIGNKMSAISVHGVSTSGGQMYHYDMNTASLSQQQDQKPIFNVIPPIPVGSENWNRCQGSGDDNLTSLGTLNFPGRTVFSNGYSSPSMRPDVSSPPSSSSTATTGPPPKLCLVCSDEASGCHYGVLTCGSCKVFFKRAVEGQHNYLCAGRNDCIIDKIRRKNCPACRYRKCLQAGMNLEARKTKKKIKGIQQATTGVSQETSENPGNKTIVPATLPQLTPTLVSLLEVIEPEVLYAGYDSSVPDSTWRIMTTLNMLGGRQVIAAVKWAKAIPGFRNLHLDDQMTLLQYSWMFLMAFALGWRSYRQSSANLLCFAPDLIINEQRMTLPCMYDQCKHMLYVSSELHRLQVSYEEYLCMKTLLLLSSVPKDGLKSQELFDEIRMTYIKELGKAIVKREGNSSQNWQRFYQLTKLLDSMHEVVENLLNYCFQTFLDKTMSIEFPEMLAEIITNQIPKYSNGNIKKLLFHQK
Sequence of ATP-dependent DNA helicase Q1 (Homo sapiens) (P46063 whole entry, looked up): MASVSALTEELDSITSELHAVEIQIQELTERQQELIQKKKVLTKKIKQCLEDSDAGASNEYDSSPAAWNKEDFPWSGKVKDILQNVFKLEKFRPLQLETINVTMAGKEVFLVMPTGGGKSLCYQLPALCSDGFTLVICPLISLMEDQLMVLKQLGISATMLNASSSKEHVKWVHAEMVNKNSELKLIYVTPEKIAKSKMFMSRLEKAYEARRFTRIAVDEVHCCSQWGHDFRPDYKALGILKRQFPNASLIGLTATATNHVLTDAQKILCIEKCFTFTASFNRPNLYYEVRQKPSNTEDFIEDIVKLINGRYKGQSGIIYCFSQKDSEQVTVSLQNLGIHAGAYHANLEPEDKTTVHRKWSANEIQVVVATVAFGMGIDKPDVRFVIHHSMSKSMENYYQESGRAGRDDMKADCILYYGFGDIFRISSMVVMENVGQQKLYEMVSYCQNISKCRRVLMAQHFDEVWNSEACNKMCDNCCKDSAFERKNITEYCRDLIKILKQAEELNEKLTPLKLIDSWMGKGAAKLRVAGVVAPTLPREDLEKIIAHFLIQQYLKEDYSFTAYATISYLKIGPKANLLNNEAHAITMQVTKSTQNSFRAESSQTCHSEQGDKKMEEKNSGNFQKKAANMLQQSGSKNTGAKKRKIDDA
Sequence of Muscarinic acetylcholine receptor M1 (Rattus norvegicus) (P08482 whole entry, looked up): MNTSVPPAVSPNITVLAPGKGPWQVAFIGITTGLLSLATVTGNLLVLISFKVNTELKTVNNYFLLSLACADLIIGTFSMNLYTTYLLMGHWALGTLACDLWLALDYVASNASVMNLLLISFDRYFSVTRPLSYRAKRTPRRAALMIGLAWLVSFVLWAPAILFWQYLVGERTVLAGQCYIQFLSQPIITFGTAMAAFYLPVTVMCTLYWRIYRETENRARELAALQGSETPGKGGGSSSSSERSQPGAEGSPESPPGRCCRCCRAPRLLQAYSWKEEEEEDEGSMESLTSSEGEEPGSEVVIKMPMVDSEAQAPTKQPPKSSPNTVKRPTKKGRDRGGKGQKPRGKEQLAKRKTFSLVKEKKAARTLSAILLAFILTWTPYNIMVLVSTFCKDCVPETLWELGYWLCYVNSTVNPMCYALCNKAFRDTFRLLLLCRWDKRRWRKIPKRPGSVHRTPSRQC
Sequence of Thyrotropin-releasing hormone receptor (Homo sapiens) (P34981 whole entry, looked up): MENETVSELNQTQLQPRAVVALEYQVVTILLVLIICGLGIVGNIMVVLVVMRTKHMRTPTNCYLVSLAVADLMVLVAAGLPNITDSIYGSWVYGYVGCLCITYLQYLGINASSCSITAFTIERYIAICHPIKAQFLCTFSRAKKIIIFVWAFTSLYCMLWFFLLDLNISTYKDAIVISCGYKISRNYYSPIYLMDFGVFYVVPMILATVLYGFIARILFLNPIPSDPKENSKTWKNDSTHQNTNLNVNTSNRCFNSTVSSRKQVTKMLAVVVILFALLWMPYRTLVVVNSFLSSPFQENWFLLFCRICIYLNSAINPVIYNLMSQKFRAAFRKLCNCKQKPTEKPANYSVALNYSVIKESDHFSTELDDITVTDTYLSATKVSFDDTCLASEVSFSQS
Sequence of RecQ-like DNA helicase BLM (Homo sapiens) (P54132 whole entry, looked up): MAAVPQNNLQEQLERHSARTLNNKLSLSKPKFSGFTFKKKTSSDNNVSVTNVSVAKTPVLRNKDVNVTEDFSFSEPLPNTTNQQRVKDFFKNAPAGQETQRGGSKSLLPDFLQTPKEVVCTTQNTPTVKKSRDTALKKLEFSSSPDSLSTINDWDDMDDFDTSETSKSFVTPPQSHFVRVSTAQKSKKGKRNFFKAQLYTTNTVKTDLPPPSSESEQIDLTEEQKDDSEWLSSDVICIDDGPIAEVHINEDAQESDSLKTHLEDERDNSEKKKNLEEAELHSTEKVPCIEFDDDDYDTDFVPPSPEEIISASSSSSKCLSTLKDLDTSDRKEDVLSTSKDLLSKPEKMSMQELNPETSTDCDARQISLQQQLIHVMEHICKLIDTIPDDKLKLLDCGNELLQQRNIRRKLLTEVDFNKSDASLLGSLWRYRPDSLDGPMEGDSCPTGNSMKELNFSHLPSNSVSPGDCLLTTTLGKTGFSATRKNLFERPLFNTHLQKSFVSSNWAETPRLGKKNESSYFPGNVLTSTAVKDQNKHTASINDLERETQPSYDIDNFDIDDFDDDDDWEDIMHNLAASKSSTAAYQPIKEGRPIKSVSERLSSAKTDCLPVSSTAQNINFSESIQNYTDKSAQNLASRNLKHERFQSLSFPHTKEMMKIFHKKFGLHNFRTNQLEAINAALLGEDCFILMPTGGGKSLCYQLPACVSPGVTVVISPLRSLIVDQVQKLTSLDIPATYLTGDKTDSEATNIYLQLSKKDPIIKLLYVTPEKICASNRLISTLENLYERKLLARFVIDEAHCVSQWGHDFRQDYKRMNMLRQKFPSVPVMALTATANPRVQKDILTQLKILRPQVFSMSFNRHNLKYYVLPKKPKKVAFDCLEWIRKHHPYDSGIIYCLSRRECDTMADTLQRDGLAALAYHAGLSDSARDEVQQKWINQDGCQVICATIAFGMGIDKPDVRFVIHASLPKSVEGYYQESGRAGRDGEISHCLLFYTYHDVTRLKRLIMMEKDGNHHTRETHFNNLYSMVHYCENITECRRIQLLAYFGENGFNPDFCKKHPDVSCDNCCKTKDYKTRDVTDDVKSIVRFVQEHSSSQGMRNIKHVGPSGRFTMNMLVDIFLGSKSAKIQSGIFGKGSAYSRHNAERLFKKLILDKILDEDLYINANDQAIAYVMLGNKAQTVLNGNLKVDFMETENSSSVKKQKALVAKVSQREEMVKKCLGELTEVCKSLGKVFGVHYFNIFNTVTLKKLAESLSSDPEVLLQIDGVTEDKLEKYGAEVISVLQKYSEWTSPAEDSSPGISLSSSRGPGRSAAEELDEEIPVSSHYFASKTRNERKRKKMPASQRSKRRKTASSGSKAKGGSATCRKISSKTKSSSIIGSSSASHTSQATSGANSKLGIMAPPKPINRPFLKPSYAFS
Sequence of Transient receptor potential cation channel subfamily V member 1 (Homo sapiens) (Q8NER1 whole entry, looked up): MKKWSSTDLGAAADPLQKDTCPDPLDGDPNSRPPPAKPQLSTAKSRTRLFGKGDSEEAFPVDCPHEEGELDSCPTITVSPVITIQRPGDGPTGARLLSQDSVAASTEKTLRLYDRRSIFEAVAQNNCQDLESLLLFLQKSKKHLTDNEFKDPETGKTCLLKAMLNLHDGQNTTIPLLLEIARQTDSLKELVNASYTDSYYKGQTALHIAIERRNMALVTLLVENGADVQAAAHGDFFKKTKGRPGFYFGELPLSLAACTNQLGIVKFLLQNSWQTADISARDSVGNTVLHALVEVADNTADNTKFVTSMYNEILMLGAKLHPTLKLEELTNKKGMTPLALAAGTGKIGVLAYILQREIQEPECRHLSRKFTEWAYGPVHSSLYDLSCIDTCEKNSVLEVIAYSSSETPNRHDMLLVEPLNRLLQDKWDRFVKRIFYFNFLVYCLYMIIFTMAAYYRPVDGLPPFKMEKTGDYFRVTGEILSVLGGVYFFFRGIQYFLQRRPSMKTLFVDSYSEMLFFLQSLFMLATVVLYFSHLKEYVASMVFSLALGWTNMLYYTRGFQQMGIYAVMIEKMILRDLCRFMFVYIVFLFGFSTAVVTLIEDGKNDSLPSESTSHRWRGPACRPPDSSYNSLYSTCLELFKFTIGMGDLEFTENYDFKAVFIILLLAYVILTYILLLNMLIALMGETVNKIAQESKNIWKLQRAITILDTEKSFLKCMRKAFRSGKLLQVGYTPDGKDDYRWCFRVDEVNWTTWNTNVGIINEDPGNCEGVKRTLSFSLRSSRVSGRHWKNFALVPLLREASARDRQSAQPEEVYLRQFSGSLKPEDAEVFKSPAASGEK

COc1cc(CCN)ccc1O
inactive: activity change, negative = inhibition [1] 5.48% | Potency [2] > 46 µM | Potency [3] > 46 µM | outcome [4] | Potency [5] | outcome [6] | outcome [7] | Potency [8] | outcome [9] | outcome [10] | outcome [11] | outcome [12] | outcome [13] | outcome [14] | outcome [15] | Potency [16] | outcome [17] | Potency [18] | Potency [19] | Potency [20] | Potency [21] | Potency [22] | Potency [23] | Potency [24] | outcome [25] | outcome [26] | Potency [27] | Potency [28] | Potency [29] | Potency [30] | Potency [31] | Potency [32] | outcome [33] | outcome [34] | activation [35] -0.312% | outcome [36] | Potency [37] | Potency [38] | Potency [39] | Potency [40]
